Where “and” joins values, the source holds several entries; their conditions need not be identical. Equal entries are not always repeated. Records with an inconclusive call do not appear. Calls of active or inactive are those of the source. Calls follow the shape of the dose curve; as a rule, active = well fitted curve in the direction sought with a large enough effect; inconclusive = small, poorly fitted or top-dose-only effect, or another doubt; inactive = no such curve, though single readings can be large; an effect the other way counts as inactive or inconclusive.
How the values were obtained:
MCC-13 = experiment: qHTS assay to identify novel small-molecules to repurpose for Merkel cell carcinoma treatment (AID 1296009); details: MCC and control cell lines, CellTiter-Glo viability, 72 h; series mostly up to 46 µM; also: nearly all actives have a fitted effect of over 60% in size
Method in brief: (§1)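 Luminescence from CellTiter-Glo, read 10 min after addition at room temperature, reported viability following a 72 hr, 37 degree celsius treatment with NPC or MIPE compounds in titration; values normalized to plate controls.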

MCC-26 = experiment: as above; details: MCC and control cell lines, CellTiter-Glo viability, 72 h; series mostly up to 46 µM
Method in brief: as §1

MKL-1 = experiment: as above; details: MCC and control cell lines, CellTiter-Glo viability, 72 h; series mostly up to 46 µM
Method in brief: as §1

MKL-2 = experiment: as above; details: MCC and control cell lines, CellTiter-Glo viability, 72 h; series mostly up to 46 µM
Method in brief: as §1

UISO = experiment: as above; details: MCC and control cell lines, CellTiter-Glo viability, 72 h; series mostly up to 46 µM
Method in brief: as §1

WaGa = experiment: as above; details: MCC and control cell lines, CellTiter-Glo viability, 72 h; series mostly up to 46 µM
Method in brief: as §1

C33A = experiment: Primary qHTS to identify gynecologic anti-cancer compounds using libraries of approved drugs and bioactive compounds (AID 1345084); details: Gynecologic cancer cell panel viability, ATPlite luminescence, 48 h; series mostly up to 57.5 µM; also: nearly all actives have a fitted effect of over 55% in size; also: potency is read from the fitted curve at half-maximal effect
Method in brief: (§2)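 Cytotoxicity screen measuring ATP content by luciferase luminescence. Each compound is applied at five concentrations for 48 h at 37 C with 5% CO2.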

CAOV3 = experiment: as above; details: Gynecologic cancer cell panel viability, ATPlite luminescence, 48 h; series mostly up to 57.5 µM
Method in brief: as §2

Es-2 = experiment: as above; details: Gynecologic cancer cell panel viability, ATPlite luminescence, 48 h; series mostly up to 57.5 µM
Method in brief: as §2

HeLa = experiment: as above; details: Gynecologic cancer cell panel viability, ATPlite luminescence, 48 h; series mostly up to 57.5 µM
Method in brief: as §2

Hek293T = experiment: as above; details: Gynecologic cancer cell panel viability, ATPlite luminescence, 48 h, control line for the selectivity index; series mostly up to 57.5 µM
Method in brief: as §2

JEG-3 = experiment: as above; details: Gynecologic cancer cell panel viability, ATPlite luminescence, 48 h; series mostly up to 57.5 µM
Method in brief: as §2

PA-1 = experiment: as above; details: Gynecologic cancer cell panel viability, ATPlite luminescence, 48 h; series mostly up to 57.5 µM
Method in brief: as §2

SKOV3 = experiment: as above; details: Gynecologic cancer cell panel viability, ATPlite luminescence, 48 h; series mostly up to 57.5 µM
Method in brief: as §2

Tov-21-G = experiment: as above; details: Gynecologic cancer cell panel viability, ATPlite luminescence, 48 h; series mostly up to 57.5 µM
Method in brief: as §2

Tov112D = experiment: as above; details: Gynecologic cancer cell panel viability, ATPlite luminescence, 48 h; series mostly up to 57.5 µM
Method in brief: as §2

[1] = Drug repurposing screens with cells derived from glioblastoma tumor samples (AID 1345199); details: GBM patient neurospheres viability, ATP luminescence, 48 h; also: nearly all actives have a fitted effect of over 40% in size; also: potency is read from the fitted curve at half-maximal effect
Method in brief: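 Primary testing used CD133+ neurospheres from four GBM patients, seven concentrations, 48 h exposure and ATP-based viability; confirmation added three slower-growing patient lines.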

CASKI = experiment: Primary qHTS to identify gynecologic anti-cancer compounds using libraries of approved drugs and bioactive compounds (AID 1345084); details: Gynecologic cancer cell panel viability, ATPlite luminescence, 48 h; series mostly up to 57.5 µM; also: nearly all actives have a fitted effect of over 55% in size; also: potency is read from the fitted curve at half-maximal effect
Method in brief: as §2

OV90 = experiment: as above; details: Gynecologic cancer cell panel viability, ATPlite luminescence, 48 h; series mostly up to 57.5 µM
Method in brief: as §2

[2] = at 45.9 µM (top of the series), tumour line B
[3] = at 45.9 µM (top of the series), tumour line D
[4] = at 46 µM (top of the series), tumour line A
[5] = at 21.2 µM (top of the series), tumour line B
[6] = at 21.2 µM (top of the series), tumour line D
% is scaled to controls: 0 for no effect and ±100 for the full control effect.

COc1cc(C[C@@H](C)N)c(OC)cc1Br
inactive: Potency (MCC-13) | Potency (MCC-26) | Potency (MKL-1) | Potency (MKL-2) | Potency (UISO) | Potency (WaGa) | Potency (C33A) | Potency (CAOV3) | Potency (Es-2) | Potency (HeLa) | Potency (Hek293T) | Potency (JEG-3) | Potency (PA-1) | Potency (SKOV3) | Potency (Tov-21-G) | Potency (Tov112D) | activity, negative = cell killing ([1]; at 108 µM (top of the series), tumour line B) -21.6%
active: Potency ([1]; tumour line A) 35.5 µM

Sc1ccccc1Cl
inactive: Potency (MCC-13) | Potency (MCC-26) | Potency (MKL-1) | Potency (MKL-2) | Potency (UISO) | Potency (WaGa) | Potency (C33A) | Potency (CASKI) | Potency (Es-2) | Potency (HeLa) | Potency (Hek293T) | Potency (JEG-3) | Potency (OV90) | Potency (PA-1) | Potency (SKOV3) | Potency (Tov-21-G) | Potency (Tov112D)

C#C[C@]1(O)C=C[C@H]2[C@@H]3CCC4=CC(=O)CC[C@@H]4[C@H]3CC[C@@]21CC
inactive: Potency (MCC-13) | Potency (MCC-26) | Potency (MKL-1) | Potency (MKL-2) | Potency (UISO) | Potency (WaGa) | Potency (C33A) | Potency (CASKI) | Potency (Es-2) | Potency (Hek293T) | Potency (JEG-3) | Potency (OV90) | Potency (PA-1) | Potency (SKOV3) | Potency (Tov-21-G) | Potency (Tov112D) | activity, negative = cell killing [1, 2] -6.47% | activity, negative = cell killing [1, 3] -10.7%
active: Potency (HeLa) 12.6 µM

CCNc1nc(Cl)nc(NCC)n1
inactive: Potency (MCC-13) | Potency (MCC-26) | Potency (MKL-1) | Potency (MKL-2) | Potency (UISO) | Potency (WaGa) | Potency (C33A) | Potency (CAOV3) | Potency (CASKI) | Potency (Es-2) | Potency (HeLa) | Potency (Hek293T) | Potency (JEG-3) | Potency (OV90) | Potency (PA-1) | Potency (SKOV3) | Potency (Tov-21-G) | Potency (Tov112D) | activity, negative = cell killing [1, 2] -2.74% | activity, negative = cell killing [1, 3] -21.4% | activity, negative = cell killing [1, 4] -24.7%

COc1ccc(CN2CCNCC2)c(OC)c1OC
inactive: Potency (MCC-13) | Potency (MCC-26) | Potency (MKL-1) | Potency (MKL-2) | Potency (UISO) | Potency (WaGa) | Potency (C33A) | Potency (CASKI) | Potency (Es-2) | Potency (HeLa) | Potency (Hek293T) | Potency (JEG-3) | Potency (OV90) | Potency (PA-1) | Potency (SKOV3) | Potency (Tov-21-G) | Potency (Tov112D) | activity, negative = cell killing [1, 5] -2.66% | activity, negative = cell killing [1, 6] -1.27%

Cc1nnc2n1-c1sc(CCC(=O)N3CCOCC3)cc1C(c1ccccc1Cl)=NC2
inactive: Potency (MCC-13) | Potency (MCC-26) | Potency (MKL-1) | Potency (MKL-2) | Potency (UISO) | Potency (WaGa) | Potency (C33A) | Potency (CAOV3) | Potency (CASKI) | Potency (Es-2) | Potency (HeLa) | Potency (Hek293T) | Potency (JEG-3) | Potency (OV90) | Potency (PA-1) | Potency (SKOV3) | Potency (Tov-21-G) | Potency (Tov112D) | activity, negative = cell killing [1, 2] -14.3% and -9.87% | activity, negative = cell killing [1, 3] -19.2% and -29.4% | activity, negative = cell killing [1, 4] -18.9%

Cc1c(Cl)c(=O)oc2cc(OP(=O)(OCCCl)OCCCl)ccc12
inactive: Potency (MCC-13) | Potency (MCC-26) | Potency (MKL-1) | Potency (MKL-2) | Potency (UISO) | Potency (WaGa) | Potency (C33A) | Potency (CAOV3) | Potency (CASKI) | Potency (Es-2) | Potency (HeLa) | Potency (Hek293T) | Potency (JEG-3) | Potency (PA-1) | Potency (SKOV3) | Potency (Tov-21-G) | Potency (Tov112D) | activity, negative = cell killing [1, 2] -10.4% | activity, negative = cell killing [1, 3] -23.1%

CCOC(=O)NC(C)(C)Cc1ccc(Cl)cc1
inactive: Potency (MCC-13) | Potency (MCC-26) | Potency (MKL-1) | Potency (MKL-2) | Potency (UISO) | Potency (WaGa) | Potency (C33A) | Potency (CAOV3) | Potency (CASKI) | Potency (Es-2) | Potency (HeLa) | Potency (Hek293T) | Potency (JEG-3) | Potency (OV90) | Potency (PA-1) | Potency (Tov-21-G) | Potency (Tov112D) | activity, negative = cell killing [1, 2] 0.659% | activity, negative = cell killing [1, 3] -16.7%

NCc1cccnc1
inactive: Potency (MCC-13) | Potency (MCC-26) | Potency (MKL-1) | Potency (MKL-2) | Potency (UISO) | Potency (WaGa) | Potency (C33A) | Potency (CAOV3) | Potency (CASKI) | Potency (Es-2) | Potency (HeLa) | Potency (Hek293T) | Potency (JEG-3) | Potency (OV90) | Potency (PA-1) | Potency (SKOV3) | Potency (Tov-21-G) | Potency (Tov112D) | activity, negative = cell killing [1, 2] -7.53% | activity, negative = cell killing [1, 3] -1.09% | activity, negative = cell killing [1, 4] -28.1%

C=CCN1CC[C@]23CCCC[C@H]2[C@H]1Cc1ccc(O)cc13
active: Potency ([1]; tumour line B) 35.5 µM
inactive: Potency (MCC-13) | Potency (MCC-26) | Potency (MKL-1) | Potency (MKL-2) | Potency (UISO) | Potency (WaGa) | Potency (C33A) | Potency (CAOV3) | Potency (CASKI) | Potency (Es-2) | Potency (HeLa) | Potency (Hek293T) | Potency (JEG-3) | Potency (PA-1) | Potency (SKOV3) | Potency (Tov-21-G) | Potency (Tov112D) | activity, negative = cell killing [1, 4] 29%

CCC1(c2cccc(O)c2)CCCCN(C)C1 (configuration not stated)
inactive: Potency (MCC-13) | Potency (MCC-26) | Potency (MKL-1) | Potency (MKL-2) | Potency (UISO) | Potency (WaGa) | Potency (C33A) | Potency (CAOV3) | Potency (CASKI) | Potency (Es-2) | Potency (HeLa) | Potency (Hek293T) | Potency (JEG-3) | Potency (OV90) | Potency (PA-1) | Potency (SKOV3) | Potency (Tov-21-G) | Potency (Tov112D) | activity, negative = cell killing [1, 5] -5.3% | activity, negative = cell killing [1, 6] -23.7%

c1cc2c(c(N3CCNCC3)c1)OCCO2
inactive: Potency (MCC-13) | Potency (MCC-26) | Potency (MKL-1) | Potency (MKL-2) | Potency (UISO) | Potency (WaGa) | Potency (C33A) | Potency (CASKI) | Potency (Es-2) | Potency (HeLa) | Potency (Hek293T) | Potency (JEG-3) | Potency (OV90) | Potency (PA-1) | Potency (SKOV3) | Potency (Tov-21-G) | Potency (Tov112D) | activity, negative = cell killing [1, 2] -7.8% | activity, negative = cell killing [1, 3] -0.968%

NC(=O)CN1CCCC1=O
inactive: Potency (MCC-13) | Potency (MCC-26) | Potency (MKL-1) | Potency (MKL-2) | Potency (UISO) | Potency (WaGa) | Potency (C33A) | Potency (CASKI) | Potency (Es-2) | Potency (HeLa) | Potency (Hek293T) | Potency (JEG-3) | Potency (OV90) | Potency (PA-1) | Potency (SKOV3) | Potency (Tov-21-G) | Potency (Tov112D) | activity, negative = cell killing [1, 5] -8.16% | activity, negative = cell killing [1, 6] -13% | activity, negative = cell killing ([1]; at 21.3 µM (top of the series), tumour line A) -16.4%

Reference: PubChem BioAssay (NCATS)
